Screening data as filed in PubChem.
Calpain2 inh: blocks pig calpain II enzyme activity | purified calpain II, fluorogenic peptide substrate, 30 min | 220,000 tested, 0.37% active | inhibition, % at 16 µM;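 active means inhibition above about 50%, limit read from the data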
Cardio protect: modulators protecting cardiomyocytes from myocardial damage. 360,000 tested, 0.63% active. H9c2 cardiomyocytes, H2O2 injury protection, ATPLite, 2 h. protection from H2O2 cell death, % at 20 µM;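 active means compounds giving at least 50% protection of heart cells from peroxide-induced death in the single-dose screen, raw or plate-pattern-corrected value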
TAG inh: triacylglycerol accumulation inhibition. H9c2 cells, Nile Red lipid (TAG) fluorescence; cells loaded with 200 µM oleic acid. inhibition, % at 12.5 µM. 230,000 tested, 0.66% active;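 active means pattern-corrected inhibition of lipid staining of at least 50% with the nuclear-stain viability signal not falling by more than 50%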
aDG glyco up: increases alpha dystroglycan glycosylation. activation, % at 10 µM. Pro5-aDG cells, alpha-DG glycosylation AlphaScreen (IIH6); 0% Pro5, 100% B10-LARGE cell signal. 360,000 tested, 0.22% active. AID 624168;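 active means activation of at least 8% versus controls, or a plate z-score of at least 8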;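 further: Pro5 are CHO cells carrying HIG-tagged alpha-DG that lacks glycosylation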
beta cell repl: MIN6 beta-cell proliferation induction; MIN6 cells proliferation, ATPlite luminescence, 48 h; cells starved in 0.2% serum; 100% = growth in 10% serum; proliferation, % at 10 µM; 330,000 tested, 0.29% active; AID 2380;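 active means compounds whose signal lies at least 3.5 SD above the mean of all wells on their plate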
FAS-TE inh: inhibitors of human fatty acid synthase thioesterase domain; 360,000 tested, 0.67% active; inhibition, % at 15 µM; AID 602261; recombinant FAS-TE, OMFH fluorogenic substrate, fluorescence endpoint;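 active means compounds whose normalised, plate-corrected inhibition of enzyme fluorescence in the single-dose primary screen is 50% or more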
H9c2 TAG conf: confirmation of triacylglycerol accumulation inhibitors; AID 651629; inhibition, % at 12.5 µM; 990 tested, 71% active; H9c2 lipid accumulation, Nile Red fluorescence; cells loaded with 200 µM oleic acid; shares compounds with TAG inh;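 active means mean inhibition across replicates of 40% or more; inactive means mean inhibition below 40%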
Numbers stand for hits; – = inactive; · = no result shown. Only some compounds are listed: those with a hit (about 2.3% of all), similar ones and a draw of the others.

SMILES	Calpain2 inh	Cardio protect	TAG inh	aDG glyco up	beta cell repl	FAS-TE inh	H9c2 TAG conf
O=C(C[C@H]1C[C@H](C(=O)N2CCCCC2)[C@@]2(CCc3ccccc3)c3[nH]c4ccc(Cl)cc4c3CCN2C1=O)NCc1ccco1	·	–	–	–	·	–	·
COC(=O)c1cc(C(=O)N2CCN(c3ccccc3OC)CC2)cc([N+](=O)[O-])c1	–	–	51	–	–	–	85
COc1ccc(C(=O)NCCN2CCC(n3c(=O)[nH]c4ccccc43)CC2)cc1F	·	·	·	–	·	–	·
COc1ccc2[nH]c3c(c2c1)CCN1C(=O)C(CC(=O)NCc2cccc(C(F)(F)F)c2)C[C@H](C(=O)N2CCCCC2)[C@@]31CCc1ccccc1 (some centres undefined)	·	–	102	–	·	–	90
COC(=O)c1c(NC(=S)NN2CCN(C)CC2)sc2c1CCC(C)C2 (centres undefined)	–	–	65	–	–	–	84
CC(C)c1ccc(C2C3=C(COC3=O)Nc3cc4c(cc32)OCO4)cc1 (centres undefined)	–	–	54	–	–	–	–
CCOc1ccccc1NC(=O)c1ccc(OCC(=O)N2CCOCC2)c(OC)c1	·	–	–	–	–	–	·
Cc1ccccc1NC(=S)NC(NC(=O)COc1ccccc1)C(Cl)(Cl)Cl (centres undefined)	–	–	–	–	–	–	·
Cc1nn(-c2cccc(Cl)c2)c2nc(-c3ccncc3)cc(C(=O)N3CCOCC3)c12	–	–	53	–	–	–	53
C=CC[C@H](CC(=O)N(CCO)Cc1ccccc1)C(=O)N[C@H](COC(=O)[C@@H](CC=C)Cc1ccc(F)cc1)Cc1c[nH]c2ccccc12	·	–	–	–	–	–	·
c1ccc(-c2sc3ccccc3c2-c2ccc(OCCN3CCCCC3)cc2)cc1	·	–	–	–	–	–	·
Cc1cc(NC(=O)CCN2C(=O)/C(=C\c3ccccc3Cl)SC2=S)no1	–	–	–	–	–	–	·
COc1ccc(CCN2CC(C(=O)NCc3cccc(F)c3)CCC2=O)cc1 (centres undefined)	·	–	–	–	·	–	·
CC(=O)Nc1ccc(NC2=Nc3ccccc3N3C2=Nc2c(c(C)nn2-c2ccccc2)C3c2ccccc2)cc1 (centres undefined)	–	–	54	–	–	–	43
CC1(C(=O)NS(=O)(=O)c2ccccc2)CCN1C(=O)Cc1ccc(Cl)cc1Cl (centres undefined)	·	–	–	–	·	–	·
CC(C)CC(c1nnnn1Cc1cccs1)N1CCN(c2nc3ccccc3s2)CC1 (centres undefined)	–	–	–	–	–	–	·
c1ccc2c(c1)CC(CN1CCNCC1)O2 (centres undefined)	·	–	·	–	–	–	·
COc1ccccc1/C=C/C(=O)NCC(=O)N/N=C/c1cc(Br)ccc1OC	–	98	54	–	–	–	–
CC1CCCC(NC(=O)CN(C)CC(=O)Nc2ccc(F)cc2)C1C (centres undefined)	·	–	–	–	–	–	·
C=CCN1C(=O)/C(=C2\SC(N3CCOCC3)=NC2=O)c2cc(Br)ccc21	–	76	58	–	–	–	50
Cc1c(C(=O)NCCSCc2ccccc2Cl)cccc1[N+](=O)[O-]	–	–	·	–	–	–	·
COc1cc(-c2cnc3c(NC=O)cc(-c4cccc(NC(C)=O)c4)cn23)cc(OC)c1OC	·	54	73	–	·	–	96
O=C(Nc1ccc(-c2nnc3n2CCCCC3)cc1)c1cc2ccccc2o1	–	–	–	–	–	–	·
CCOc1ccc(CCNC(=O)Cn2c(-c3nonc3N)nc3ccccc32)cc1OCC	–	–	57	–	–	–	–
COc1ccc(C(C(=O)NC(C)(C)C)N(CC2CCCO2)C(=O)CCC(=O)Nc2cc(C)on2)cc1 (centres undefined)	–	–	50	–	–	–	–
CC(CC(=O)Nc1ccc2c(c1)c(=O)n(C)n2-c1ccc2ccccc2c1)C(F)(F)F (centres undefined)	·	–	54.6	–	·	–	44.1
O=C(NCc1ccc2c(c1)OCO2)c1cc(-c2ccccn2)nc2ccccc12	–	–	52.8	–	–	–	–
CCO[C@@H]1OC(C(=O)NCc2nc3ccccc3[nH]2)=C[C@H](c2cn(C(C)=O)c3ccccc23)[C@H]1CCCO	–	–	53.5	–	–	–	–
O=C(NCC(c1ccco1)N1CCCCC1)c1cnc(Cl)c(Cl)c1 (centres undefined)	·	–	–	–	–	–	·
Cc1cccc2c(C(=O)N3CCN(c4ccccc4)CC3)cc(-c3ccncc3)nc12	·	–	60	–	–	–	77
